# Assay results taken from PubChem BioAssay (NCATS).
# Where “and” joins values, the source holds several entries; their conditions need not be identical. Equal entries are not always repeated. Records with an inconclusive call do not appear. Calls of active or inactive are those of the source. Unless noted, calls follow the shape of the full dose curve.
# Tests used:
# [1] = target: Bile acid receptor (Homo sapiens) (UniProt Q96RI1); experiment: qHTS assay for small molecule antagonists of farnesoid X receptor signaling (AID 588526); also: potency is read from the fitted curve at half-maximal effect
# How it was run: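 Beta-lactamase reporter antagonist mode: HEK293T FXR-UAS-bla cells, titrated compound, CDCA stimulation, 16 h 37 C, CCF4 dye 2 h RT. Data normalized to CDCA 50 uM and DMSO; Hill-fit IC50.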
# [2] = target: Bile acid receptor (Homo sapiens) (UniProt Q96RI1); experiment: qHTS assay for small molecule agonists of farnesoid X receptor signaling (AID 588527); conditions: HEK293T FXR-UAS-bla, beta-lactamase ratio, 16 h; activation: stronger effect = higher value;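 also: series mostly up to about 77 µM; 0% = vehicle basal and 100% = reference agonist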
# How it was run: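 FXR-UAS-bla HEK293T cells (10% dialyzed FBS) preincubated 5-7 h at 37 C, then compounds at up to 92 uM for 16 h at 37 C. CCF4 beta-lactamase read-out after 2 h RT. Normalized to chenodeoxycholic acid (100 uM) and DMSO; Hill fit gave EC50 and efficacy.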
# [3] = target: Peroxisome proliferator-activated receptor delta (Homo sapiens) (UniProt Q03181); experiment: qHTS assay for small molecule agonists of peroxisome proliferator-activated receptor delta signaling (AID 588534);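 also: 0% = DMSO basal wells and 100% = positive control agonist at 10 µM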
# How it was run: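 Agonist-mode qHTS; reporter cells, 5 hrs 37 C pre-incubation; compound titration, 18 hrs 37 C; CCF4 dye, 2 hrs RT; fluorescence read. EC50/efficacy via Hill fit.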
# [4] = qHTS assay for small molecule antagonists of peroxisome proliferator-activated receptor delta signaling (AID 588535; active = well fitted inhibition curve with a large enough effect in the signal ratio, with a control signal flat, not every such curve was filed as active; the % refers to the signal ratio; also: potency is read from the fitted curve at half-maximal effect;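 as to max response: cells co-treated with a PPAR-delta agonist as stimulator during compound exposure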); conditions: HEK293T PPARd-UAS-bla, beta-lactamase FRET ratio, 18 h; 460 nm channel
# How it was run: (§1)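 Titrations were run on PPAR-delta-UAS-bla HEK293T cells in charcoal/dextran-stripped serum, incubated 18 h at 37 C. CCF4 fluorescence (460/530 nm) after 2 h RT; Hill equation yields IC50 and maximal response.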
# [5] = target: Peroxisome proliferator-activated receptor delta (Homo sapiens) (UniProt Q03181); experiment: as above
# How it was run: as §1
# [6] = target: Vitamin D3 receptor (Homo sapiens) (UniProt P11473); experiment: qHTS assay for small molecule agonists of vitamin D receptor signaling (AID 588543);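 also: 0% = DMSO basal and 100% = reference agonist control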
# How it was run: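 qHTS in agonist mode: compound titrations stimulate a VDR-driven β-lactamase reporter in HEK293T cells over 16 h at 37 °C. Response normalized to 50 nM 1α,25-dihydroxyvitamin D3 = 100%, DMSO = 0%; Hill fitting gives EC50 and maximal response.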
# [7] = qHTS assay for small molecule agonists of retinoid X receptor alpha signaling (AID 588544); conditions: HEK293T RXRa-UAS-bla, beta-lactamase reporter, 18 h; 530 nm emission;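 as to activation: 0% = DMSO basal wells and 100% = reference agonist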
# [8] = target: Retinoic acid receptor RXR-alpha (Homo sapiens) (UniProt P19793); experiment: as above
# [9] = target: Thyroid hormone receptor beta (Homo sapiens) (UniProt P10828); experiment: qHTS assay for small molecule agonists of thyroid hormone receptor beta signaling (AID 588545)
# How it was run: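 Agonist activity was read as beta-lactamase CCF4 fluorescence (405 ex, 460/530 em), scaled between DMSO (0%) and 10 nM T3 (100%), then Hill-fitted for EC50 and efficacy. HEK 293 TR-UAS-bla cells in 2% charcoal/dextran FBS medium were exposed 18 h at 37 C.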
# [10] = qHTS assay for small molecule antagonists of retinoid X receptor alpha signaling (AID 588546; active = well fitted inhibition curve with a large enough effect in the signal ratio, with a control signal flat, not every such curve was filed as active; the % refers to the signal ratio;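 also: cells stimulated with 9-cis-retinoic acid as agonist; % is scaled to controls: 0 for no effect and ±100 for the full control effect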); conditions: HEK293T RXRa-UAS-bla, beta-lactamase ratio, antagonist mode; measured here: W530 green channel, cytotoxicity proxy
# How it was run: (§2)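 Beta-lactamase reporter inhibition, read as CCF4 fluorescence ratio (ex 405, em 460/530 nm) after 2 h at RT. HEK293T UAS-bla cells, 2500/well, were stimulated with 9-cis-RA at 500 or 100 nM final alongside test compound for 18 h at 37 C.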
# [11] = target: Retinoic acid receptor RXR-alpha (Homo sapiens) (UniProt P19793); experiment: as above; conditions: HEK293T RXRa-UAS-bla, beta-lactamase ratio, antagonist mode
# How it was run: as §2
# [12] = target: Thyroid hormone receptor beta (Homo sapiens) (UniProt P10828); experiment: qHTS assay for small molecule antagonists of thyroid hormone receptor beta signaling (AID 588547; active = well fitted inhibition curve with a large enough effect in the signal ratio, with a control signal flat, not every such curve was filed as active; the % refers to the signal ratio;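 also: cells stimulated with 0.4 nM T3 agonist during compound exposure; series mostly up to about 77 µM; % is scaled to controls: 0 for no effect and ±100 for the full control effect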); conditions: TR-UAS-bla HEK293, beta-lactamase ratio, antagonist mode, 18 h
# How it was run: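 Inhibition of T3-driven (0.4nM final) beta-lactamase reporter activity was measured over 0.59 nM to 92 uM compound after 18 h at 37 C. The cells were GripTite HEK293 TR-UAS-bla in charcoal/dextran-stripped serum, with CCF4 ratio read-out and IC50 from Hill fits.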
# [13] = qHTS assay for environmental chemicals that activate the Aryl hydrocarbon Receptor (AhR) signaling pathway (AID 651777; active = well fitted curve in the direction sought with a large enough effect; an effect the other way counts as inactive or inconclusive; also: % of control where 0% means no effect; nearly all actives have a fitted effect of over 15% in size); conditions: 1A2-DRE human hepatoma cells, luciferase, 24 h; activation: stronger effect = higher value
# How it was run: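 1A2-DRE human hepatoma reporter line; 1,200 cells/well; cmpd or DMSO 24 h, 37 C/5% CO2; One-Glo 30 min RT; luciferase lum.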
# [14] = target: Peroxisome proliferator-activated receptor alpha (Homo sapiens) (UniProt Q07869); experiment: qHTS assay for small molecule agonists of the peroxisome proliferator-activated receptor alpha (PPARalpha) signaling pathway (AID 651778; active = well fitted curve in the direction sought with a large enough effect; an effect the other way counts as inactive or inconclusive; also: % of control where 0% means no effect); conditions: PathHunter PPARalpha complementation, chemiluminescence, 6 h; max response: stronger effect = higher value
# How it was run: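 Chemiluminescence from complemented enzyme reported PPARalpha activation in cells after 6 hr of compound treatment at 37 C. The detection reagent was incubated for 60 min at room temperature, and compounds were scored as agonists.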
# [15] = qHTS assay for small molecule agonists of the antioxidant response element (ARE) signaling pathway measured by Nrf2-dependant transcriptional activity (AID 720636; active = well fitted curve in the direction sought with a large enough effect in the repeat runs; an effect the other way counts as inactive or inconclusive;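 also: HepG2 cells with an ARE-driven luciferase reporter; % of control where 0% means no effect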)
# How it was run: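 Cells: ARE-luc HepG2 with Nrf2-responsive luciferase. Medium contained 1% dialyzed FBS. Compound exposure lasted 16 hr at 37 C and 5% CO2, followed by ONE-Glo luciferase detection.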
# [16] = qHTS assay for small molecule agonists of the antioxidant response element (ARE) signaling pathway measured by Nrf2-dependant transcriptional activity - cell viability counter screen (AID 720653; active = well fitted curve in the direction sought with a large enough effect in the repeat runs; an effect the other way counts as inactive or inconclusive; also: potency is read from the fitted curve at half-maximal effect; as to max response: % is scaled to controls: 0 for no effect and ±100 for the full control effect); conditions: ARE-bla HepG2 viability, CellTiter-Glo ATP luminescence, 16 h; max response: stronger effect = lower value
# How it was run: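 Cytotoxicity counter screen: intracellular ATP quantified by CellTiter-Glo luminescence in the same ARE-bla HepG2 plates, after 16 h compound exposure and a 2 h beta-lactamase substrate step.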
# [17] = qHTS assay for cell viability of HEK293 cells (AID 743288; active = well fitted curve in the direction sought with a large enough effect; an effect the other way counts as inactive or inconclusive; also: nearly all actives have a fitted effect of over 50% in size; also: potency is read from the fitted curve at half-maximal effect; as to max response: % is scaled to controls: 0 for no effect and ±100 for the full control effect); conditions: ATP luminescence (CellTiter-Glo), 18 h; max response: stronger effect = lower value
# How it was run: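 Quantitative high-throughput screen: compounds were pinned onto parental HEK293 cells (2,000 per well) after a minimum 5 h settling at 37 C, incubated 18 h at 37 C, and intracellular ATP measured by luciferase luminescence.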
# [18] = qHTS assay for cell viability of the p53RE-bla HCT-116 cell line (AID 743292; active = well fitted curve in the direction sought with a large enough effect; an effect the other way counts as inactive or inconclusive; also: nearly all actives have a fitted effect of over 55% in size; also: potency is read from the fitted curve at half-maximal effect)
# How it was run: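 HCT-116 p53RE-bla cells seeded 4,000/well; 5 h at 37 C; compound (DMSO) added; 16 h at 37 C; CellTiter-Glo added, 30 min RT; luminescence read.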
# [19] = qHTS assay for small molecule activators of the nuclear factor-kappa B (NF-kB) signaling pathway (AID 651749; active = well fitted activation curve with a large enough effect in the signal ratio; the % refers to the signal ratio; also: series mostly up to about 77 µM; % of control where 0% means no effect); conditions: NF-kB-bla ME-180 cells, beta-lactamase FRET ratio, 16 h; activation: stronger effect = higher value
# How it was run: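 Activation measured after 16 hr compound treatment at 37C, 5% CO2, of 2,000 ME-180 cells/well stably expressing an NF-kB response element–driven beta-lactamase reporter, via FRET-disruption fluorescence.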
# [20] = target: Glucocorticoid receptor (Homo sapiens) (UniProt P04150); experiment: qHTS assay for small molecule agonists of glucocorticoid receptor signaling (AID 588532; active = well fitted curve in the direction sought with a large enough effect in the signal ratio, with a control signal flat; the % refers to the signal ratio;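 also: 100% = dexamethasone at 0.1 µM and 0% = DMSO only wells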); conditions: HeLa MMTV-bla, beta-lactamase ratio, agonist, 18 h; activation: stronger effect = higher value, percent of dexamethasone control, DMSO zero
# How it was run: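 Quantitative HTS using CellSensor MMTV-bla HeLa cells in charcoal/dextran-treated serum; compounds tested up to 92 uM. After 18 h at 37 C, CCF4 dye reported reporter induction.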
# Glucocorticoid receptor (Homo sapiens), sequence (P04150 whole entry, looked up): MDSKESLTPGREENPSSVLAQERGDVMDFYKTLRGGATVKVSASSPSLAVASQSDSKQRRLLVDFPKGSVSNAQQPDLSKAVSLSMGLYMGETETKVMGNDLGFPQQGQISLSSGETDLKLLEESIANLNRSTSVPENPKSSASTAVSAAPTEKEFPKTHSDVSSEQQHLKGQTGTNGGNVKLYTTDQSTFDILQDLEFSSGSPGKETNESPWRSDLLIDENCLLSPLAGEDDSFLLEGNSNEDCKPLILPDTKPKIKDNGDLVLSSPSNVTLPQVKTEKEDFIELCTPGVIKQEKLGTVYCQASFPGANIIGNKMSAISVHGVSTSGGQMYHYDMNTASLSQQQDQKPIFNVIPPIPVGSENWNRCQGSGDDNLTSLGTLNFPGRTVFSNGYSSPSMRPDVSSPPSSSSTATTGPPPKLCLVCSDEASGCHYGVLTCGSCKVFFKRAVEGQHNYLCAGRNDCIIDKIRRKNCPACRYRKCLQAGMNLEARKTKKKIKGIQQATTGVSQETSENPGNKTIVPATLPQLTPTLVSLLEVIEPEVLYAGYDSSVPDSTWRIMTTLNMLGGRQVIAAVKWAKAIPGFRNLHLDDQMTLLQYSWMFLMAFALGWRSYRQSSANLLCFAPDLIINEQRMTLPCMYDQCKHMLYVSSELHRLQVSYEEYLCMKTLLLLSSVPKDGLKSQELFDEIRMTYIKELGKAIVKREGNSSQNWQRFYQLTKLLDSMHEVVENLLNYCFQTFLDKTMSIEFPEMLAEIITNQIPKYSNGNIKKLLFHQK
# Retinoic acid receptor RXR-alpha (Homo sapiens), sequence (P19793 whole entry, looked up): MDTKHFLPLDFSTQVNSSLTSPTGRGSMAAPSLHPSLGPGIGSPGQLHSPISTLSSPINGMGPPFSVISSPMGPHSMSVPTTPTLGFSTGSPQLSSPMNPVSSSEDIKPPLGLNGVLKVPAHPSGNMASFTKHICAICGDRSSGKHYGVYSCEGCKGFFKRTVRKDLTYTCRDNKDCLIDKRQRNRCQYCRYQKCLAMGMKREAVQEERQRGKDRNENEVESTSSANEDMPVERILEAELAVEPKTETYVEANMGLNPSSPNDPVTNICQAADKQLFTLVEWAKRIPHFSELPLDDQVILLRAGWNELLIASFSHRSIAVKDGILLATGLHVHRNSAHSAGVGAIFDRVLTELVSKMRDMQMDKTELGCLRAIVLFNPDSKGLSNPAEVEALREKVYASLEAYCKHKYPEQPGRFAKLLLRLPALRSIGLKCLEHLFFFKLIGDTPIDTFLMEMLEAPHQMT
# Peroxisome proliferator-activated receptor delta (Homo sapiens), sequence (Q03181 whole entry, looked up): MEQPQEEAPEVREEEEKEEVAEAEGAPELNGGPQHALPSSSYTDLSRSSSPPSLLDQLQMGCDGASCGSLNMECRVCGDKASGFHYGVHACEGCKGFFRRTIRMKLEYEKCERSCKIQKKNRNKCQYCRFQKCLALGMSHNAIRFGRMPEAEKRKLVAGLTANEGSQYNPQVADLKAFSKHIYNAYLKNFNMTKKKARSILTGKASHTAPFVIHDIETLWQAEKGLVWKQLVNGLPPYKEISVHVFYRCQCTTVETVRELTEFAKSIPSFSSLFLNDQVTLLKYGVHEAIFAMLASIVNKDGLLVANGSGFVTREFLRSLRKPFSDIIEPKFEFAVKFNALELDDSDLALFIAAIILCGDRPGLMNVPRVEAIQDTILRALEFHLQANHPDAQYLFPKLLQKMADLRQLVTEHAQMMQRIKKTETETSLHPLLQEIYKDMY
# Thyroid hormone receptor beta (Homo sapiens), sequence (P10828 whole entry, looked up): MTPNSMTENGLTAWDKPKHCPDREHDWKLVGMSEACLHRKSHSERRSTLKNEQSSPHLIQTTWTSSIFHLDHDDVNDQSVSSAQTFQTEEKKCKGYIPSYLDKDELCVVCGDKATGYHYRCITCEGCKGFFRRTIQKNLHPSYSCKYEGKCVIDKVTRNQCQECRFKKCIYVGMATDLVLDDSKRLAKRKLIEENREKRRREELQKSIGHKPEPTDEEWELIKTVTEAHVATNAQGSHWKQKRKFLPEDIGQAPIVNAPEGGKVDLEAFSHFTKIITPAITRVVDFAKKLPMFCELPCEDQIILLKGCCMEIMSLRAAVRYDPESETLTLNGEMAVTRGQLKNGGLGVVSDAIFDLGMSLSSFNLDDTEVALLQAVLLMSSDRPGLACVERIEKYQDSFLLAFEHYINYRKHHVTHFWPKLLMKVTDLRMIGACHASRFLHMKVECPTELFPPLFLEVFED
# Peroxisome proliferator-activated receptor alpha (Homo sapiens), sequence (Q07869 whole entry, looked up): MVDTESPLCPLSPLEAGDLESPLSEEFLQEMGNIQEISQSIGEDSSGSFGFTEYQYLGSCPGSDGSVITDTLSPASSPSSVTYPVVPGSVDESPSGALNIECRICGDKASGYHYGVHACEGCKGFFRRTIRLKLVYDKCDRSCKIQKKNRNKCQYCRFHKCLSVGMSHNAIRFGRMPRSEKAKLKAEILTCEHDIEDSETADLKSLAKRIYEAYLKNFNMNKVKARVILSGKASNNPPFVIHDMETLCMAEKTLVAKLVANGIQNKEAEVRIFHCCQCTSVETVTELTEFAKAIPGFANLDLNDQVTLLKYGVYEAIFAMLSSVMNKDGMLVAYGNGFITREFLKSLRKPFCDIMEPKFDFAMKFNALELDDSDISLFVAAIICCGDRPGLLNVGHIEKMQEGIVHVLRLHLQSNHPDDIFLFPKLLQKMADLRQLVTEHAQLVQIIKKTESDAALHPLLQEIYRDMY
# Bile acid receptor (Homo sapiens), sequence (Q96RI1 whole entry, looked up): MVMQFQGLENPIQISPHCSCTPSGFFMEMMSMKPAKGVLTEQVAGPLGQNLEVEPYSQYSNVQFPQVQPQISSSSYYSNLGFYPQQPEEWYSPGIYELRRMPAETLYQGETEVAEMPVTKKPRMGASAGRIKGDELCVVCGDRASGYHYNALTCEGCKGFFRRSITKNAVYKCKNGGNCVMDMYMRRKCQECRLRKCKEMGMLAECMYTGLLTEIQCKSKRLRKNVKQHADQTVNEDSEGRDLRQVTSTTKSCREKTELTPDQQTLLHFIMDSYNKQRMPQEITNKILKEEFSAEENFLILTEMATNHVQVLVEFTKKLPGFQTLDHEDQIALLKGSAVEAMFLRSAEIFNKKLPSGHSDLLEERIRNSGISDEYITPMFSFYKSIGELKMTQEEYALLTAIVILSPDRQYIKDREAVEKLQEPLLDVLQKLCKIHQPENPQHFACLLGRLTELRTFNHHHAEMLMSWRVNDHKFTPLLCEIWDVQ
# Vitamin D3 receptor (Homo sapiens), sequence (P11473 whole entry, looked up): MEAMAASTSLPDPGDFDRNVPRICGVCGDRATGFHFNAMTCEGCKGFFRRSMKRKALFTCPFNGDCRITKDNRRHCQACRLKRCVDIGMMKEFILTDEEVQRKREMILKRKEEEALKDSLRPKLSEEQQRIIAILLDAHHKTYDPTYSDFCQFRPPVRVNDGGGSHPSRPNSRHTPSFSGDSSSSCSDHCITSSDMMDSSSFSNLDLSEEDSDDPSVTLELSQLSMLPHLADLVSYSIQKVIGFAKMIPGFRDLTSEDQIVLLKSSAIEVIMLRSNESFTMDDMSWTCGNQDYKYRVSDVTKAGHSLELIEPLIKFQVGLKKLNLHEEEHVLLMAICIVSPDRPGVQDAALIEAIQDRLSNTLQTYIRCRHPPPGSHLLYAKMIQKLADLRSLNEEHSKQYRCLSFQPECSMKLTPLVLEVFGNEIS
smiles,measurement,setting,value
C#CCC1=C(C)[C@H](OC(=O)[C@H]2[C@H](C=C(C)C)C2(C)C)CC1=O,Potency,[1],inactive
same,activation,[2],1.85% (inactive)
same,outcome,[3],inactive
same,max response,[4],25.2%
same,Potency,[5],inactive
same,outcome,[6],inactive
same,max response,[7],11.7%
same,Potency,[8],inactive
same,Potency,[9],inactive
same,max response,[10],-0.262%
same,max response,[11],-4.47% (inactive)
same,activity change % (negative = inhibition),[12],-5.41% (inactive)
same,activation,[13],9.06% (inactive)
same,max response,[14],3.44% (inactive)
same,Potency,[15],inactive
same,max response,[16],-1.44% (inactive)
same,max response,[17],-10.8% (inactive)
same,Potency,[18],inactive
CCCSP(=O)(OCC)Oc1ccc(Br)cc1Cl (centres undefined),Potency,[1],inactive
same,activation,[2],3.54% (inactive)
same,outcome,[3],inactive
same,max response,[4],5.89%
same,Potency,[5],inactive
same,outcome,[6],inactive
same,max response,[7],0.651%
same,Potency,[8],inactive
same,Potency,[9],inactive
same,activity change % (negative = inhibition),[12],3.3% (inactive)
same,activation,[19],0.74% (inactive)
same,activation,[13],3.36% (inactive)
same,max response,[14],-0.001% (inactive)
same,Potency,[15],inactive
same,max response,[16],-7.9% (inactive)
same,max response,[17],-22.2% (inactive)
CNc1cnn(-c2cccc(C(F)(F)F)c2)c(=O)c1Cl,Potency,[1],inactive
same,activation,[2],-1.1% (inactive)
same,activation,[20],-4.87% (inactive)
same,outcome,[3],inactive
same,max response,[4],18.9%
same,Potency,[5],inactive
same,outcome,[6],inactive
same,Potency,[9],inactive
same,max response,[10],-2.6%
same,max response,[11],8.14% (inactive)
same,activity change % (negative = inhibition),[12],8.76% (inactive)
same,activation,[19],-1.53% (inactive)
same,max response,[14],-1.19% (inactive)
same,max response,[16],3.99% (inactive)
same,max response,[17],-7.33% (inactive)
Cc1nc(N(C)C)nc(OC(=O)N(C)C)c1C,Potency,[1],inactive
same,activation,[2],2.16% (inactive)
same,activation,[20],1.95% (inactive)
same,outcome,[3],inactive
same,max response,[4],13.1%
same,Potency,[5],inactive
same,max response,[7],0.351%
same,Potency,[8],inactive
same,Potency,[9],inactive
same,max response,[10],-14.1%
same,max response,[11],5.66% (inactive)
same,activity change % (negative = inhibition),[12],-14.4% (inactive)
same,activation,[13],-0.147% (inactive)
same,max response,[14],-0.626% (inactive)
same,Potency,[15],inactive
same,max response,[16],-25.3% (inactive)
same,max response,[17],-11.4% (inactive)
CC1(C)CN=C(NN=C(/C=C/c2ccc(C(F)(F)F)cc2)/C=C/c2ccc(C(F)(F)F)cc2)NC1,Potency,[1],31.6 µM (active)
same,max response,[4],-117%
same,Potency,[5],39.8 µM (active)
same,activation,[13],-13.3% (inactive)
same,max response,[14],-2.05% (inactive)
same,Potency,[16],25.1 µM (active)
same,Potency,[17],44.7 µM (active)
same,Potency,[18],50.1 µM (active)
CCCN(CCOc1c(Cl)cc(Cl)cc1Cl)C(=O)n1ccnc1,Potency,[1],inactive
same,activation,[2],4.58% (inactive)
same,activation,[20],3.18% (inactive) and 2.99% (inactive)
same,outcome,[3],inactive
same,max response,[4],26.8% and 55.9%
same,Potency,[5],inactive
same,Potency,[9],inactive
same,activity change % (negative = inhibition),[12],22.9% (inactive)
same,max response,[14],-1.45% (inactive) and -1.52% (inactive)
same,Potency,[15],inactive
same,max response,[16],-20.2% (inactive) and 3.11% (inactive)
same,max response,[17],-28.6% (inactive) and -28.7% (inactive)
same,Potency,[18],inactive
c1ccc2c(c1)[nH]c1ccccc12,outcome,[3],inactive
same,Potency,[15],inactive
